Reference: PubChem BioAssay (Tox21)
Inconclusive results are not listed. Calls of active or inactive are those of the source. Calls follow the shape of the dose curve; as a rule, active = well fitted cell-killing curve with a large enough effect in the repeat runs; inconclusive = weak or mixed curves, or effect the other way; inactive = no such curve, though single readings can be large or run the other way.

experiment: qHTS assay to identify small molecule antagonists of the thyroid receptor (TR) signaling pathway - cell viability counter screen (AID 743064); conditions: GH3.TRE-Luc viability, CellTiter-Fluor, 24 h; series mostly up to 70.3 µM; activity change, negative = cytotoxic: at the top concentration; also: nearly all actives have a fitted effect of over 50% in size
From the text: National Center for Advancing Translational Sciences [NCATS]
NIH Chemical Genomics Center [NCGC]
U.S. Environmental Protection Agency [EPA]
National Institutes of Environmental Health Sciences [NIEHS]
National Toxicology Program [NTP]
U.S. Food and Drug Administration [FDA]
Thyroid receptor (TR), a nuclear hormone receptor, plays an important role in development, proliferation, differentiation, metabolism, brain function, and cardiovascular system. […] To profile the Tox21 10K compound library in TR signaling, a cell-based GH3-TRE-Luc assay (GH3.TRE-Luc cell line, developed by the laboratory of Dr. Albertinka J. Murk, Wageningen University) was used to measure the inhibition of TR. GH3 (rat pituitary tumor) cells stably expressing a TR activity sensor consisting of two TR response elements and a luciferase reporter gene. The cytotoxicity of the Tox21 compound library against the GH3.TRE-Luc cell line was tested in parallel by measuring the cell viability using CellTiter-Fluor assay (Promega, Madison, WI) in the same wells.
Tox21 Assay Protocol Summary:
GH3.TRE-Luc cells were dispensed at 1500 cells/4 uL/well into 1536-well white solid bottom plates using a Multidrop Combi dispenser (Thermo Fisher Scientific Inc., Waltham, MA). After the assay plates were incubated at 37 C for 4 hours, 23 nL of library compound or DMSO controls was transferred to the assay plates by a pintool station (Kalypsys, San Diego, CA), followed by addition of 1 ul of T3 (1 nM, final concentration in the wells) to stimulate TR transactivation. The assay plates were incubated at 37 C for 23.5 h, and then 1 uL of CellTiter-Fluor reagent (Promega, Madision, WI) of measuring cytotoxicity was added to each well using a Bioraptr Flying Reagent Dispenser (FRD) workstation (Beckman Coulter, Indianapolis, IN, USA). The plates were incubated at 37C and 5% CO2 for additional 30 min, and fluorescence intensity was measured by a ViewLux plate reader (PerkinElmer, Shelton, CT).
% is scaled to controls: 0 for no effect and ±100 for the full control effect; potency is read from the fitted curve at half-maximal effect.

Compound | activity change, negative = cytotoxic | Potency
C=C(C)[C@@H]1CC=C(C)C(=O)C1 | 11.6% (inactive) | –
C=CCCCC | 3.18% [at 95 µM] (inactive) | –
COC(=O)c1cc(Cl)cc(Cl)c1 | 8.45% (inactive) | –
Cc1ccc2c(c1)C(=O)c1ccccc1C2=O | -8% (inactive) | –
COC(=O)CCCCC(=O)O | -9.71% (inactive) | –
CC(=O)CC(=O)OC(C)(C)C | -0.425% (inactive) | –
c1ccc2c(CC3=NCCN3)cccc2c1 | – | inactive
CCCCCCCCCOC(=O)c1ccccc1C(=O)OCCCCCCCCC | 6.17% (inactive) | –
CCCCCC(C)O (stereo not given) | 13.5% (inactive) | –
Cc1ccnc(N)c1 | -0.415% (inactive) | –
CC1(C)Cc2cccc(N)c2O1 | 11.9% (inactive) | –
CC(=O)C1C(=O)C=C(C)OC1=O (stereo not given) | 0.721% (inactive) | –
C=C(C)c1cccc(C(C)(C)N=C=O)c1 | -4.9% (inactive) | –
CC1CCc2c(N3CCC(O)CC3)c(F)cc3c(=O)c(C(=O)O)cn1c23 (stereo not given) | 15.2% (inactive) | –
CC(N)CCCC(C)(C)O (stereo not given) | 1.89% (inactive) | –
N#Cc1cscn1 | -11.4% (inactive) | –
CC1(C)Oc2ccc(C#N)cc2[C@@H](N2CCCC2=O)[C@@H]1O | 14.2% (inactive) | –
CCc1occc(=O)c1O | 6.7% (inactive) | –
Cc1ccc(N)cc1S(=O)(=O)O | 12.2% (inactive) | –
CN(C)CCOC(=O)C(c1ccccc1)C1(O)CCCC1 (stereo not given) | -13.1% (inactive) | –

Compound | activity change, negative = cytotoxic | Potency
CC1=C(O)C(=O)C(C)O1 (stereo not given) | -5.88% [at 95 µM] (inactive) | –
Fc1ccccc1 | 0.222% [at 95 µM] (inactive) | –
Cc1cccc(Cl)c1 | 24.5% (inactive) | –
Cc1c(Cl)cccc1Cl | 9.79% (inactive) | –
C[Si]1(C)O[Si](C)(C)O[Si](C)(C)O[Si](C)(C)O[Si](C)(C)O1 | 23.9% (inactive) | –
[O]=[Mo](=[O])=[O] | 0.159% [at 32.5 µM] (inactive) | –
CC(=O)O[Si](C)(OC(C)=O)OC(C)=O | -0.297% [at 95 µM] (inactive) | –
CNCCS(=O)(=O)O | 8.08% [at 95 µM] (inactive) | –
C=CCN1C[C@H](C(=O)N(CCCN(C)C)C(=O)NCC)C[C@@H]2c3cccc4[nH]cc(c34)C[C@H]21 | – | 3.76 µM (active)
CCC(C)OC(C)CC (stereo not given) | 3.87% [at 95 µM] (inactive) | –
CC1=NN(c2ccc(S(=O)(=O)O)cc2)C(=O)C1 | 10.6% (inactive) | –
N[C@@H](CSCCCO)C(=O)O | 25.5% (inactive) | –
CO[Si](CCCn1c(=O)n(CCC[Si](OC)(OC)OC)c(=O)n(CCC[Si](OC)(OC)OC)c1=O)(OC)OC | 11.7% (inactive) | –
CN1CCOC(c2ccccc2)c2ccccc2C1 (stereo not given) | 1.84% [at 32.5 µM] (inactive) | –
O=C=NCC1CCCC(CN=C=O)C1 (stereo not given) | -2.06% (inactive) | –
Cc1cc(-c2ccccc2)nnc1NCCN1CCOCC1 | 13.4% (inactive) | –
C=Cc1ccc(C(C)(C)C)cc1 | -3.92% (inactive) | –
COc1ccc(CCO)cc1 | -14.3% (inactive) | –
O=C1CCC(=O)N1Cl | 10.5% (inactive) | –
CCCCC1CCC(O)CC1 (stereo not given) | 12.2% (inactive) | –
